Assay results reported in the supplement of paper PMC4723716.

System: Plasmodium falciparum NF54 gametocytes
Test: viability index relative to DMSO control (fraction); higher = less gametocyte killing
Settings: 12.5 µM, incubation time: 72 h
Method in brief: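 Each stage (I–V) of P. falciparum NF54 gametocytes was incubated with compound at 12.5 µM in 384-well plates, in 40 µl of serum-containing medium at 0.50% gametocytemia and 1.25% hematocrit, for 72 hr at 37°C under low oxygen. After 5 µl of 5 µM MitoTracker Red CMXRos was added for 20 min, 5 µl from each well was moved into 40 µl of 500 nM dye in serum-free medium and imaged across three fields after 30 min. The viability index is the gametocyte particle count divided by the plate mean of the solvent-only wells.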

[1] = gametocyte stage: Stage I viability index
[2] = gametocyte stage: Stage II viability index
[3] = gametocyte stage: Stage III viability index
[4] = gametocyte stage: Stage IV viability index
[5] = gametocyte stage: Stage V viability index

Structure (SMILES) | viability index [1] | viability index [2] | viability index [3] | viability index [4] | viability index [5]
CCCc1c(C)nc2ccc(Br)cc2c1O | 0.777 | 0.706 | 0.893 | 0.965 | 0.753
CCc1ccc(Nc2cc(C)c3ccc(O)cc3n2)cc1 | 0.238 | 0.256 | 0.706 | 0.827 | 0.945
CCCOCc1cc(CN2CCN(c3cccc(Cl)c3)CC2)c(O)c2ncccc12 | 0.00962 | 0.0225 | 0.0244 | 0.0127 | 0
O=C(Nc1ccc(-c2nc3ccccc3[nH]2)cc1)c1ccc(Cl)c(Cl)c1 | 0.129 | 0.564 | 0.894 | 0.978 | 0.727
COc1ccc2nc(N)nc(C)c2c1 | 0.353 | 0.614 | 0.685 | 0.959 | 1.04
CCOc1ccc2nc(C)cc(Nc3ccc(Br)cc3)c2c1 | 0.152 | 0.407 | 0.828 | 0.851 | 0.818
Cc1ccc(-c2cc3nc4c(c(O)n3n2)CCCC4)cc1 | 0.537 | 0.804 | 0.894 | 0.766 | 0.857
COc1ccc(-c2cc3c(nn2)-c2ccccc2C3=O)cc1 | 0.713 | 0.675 | 0.735 | 0.693 | 1
CCOC(=O)c1cnc2ccc(OC)cc2c1NCc1ccccc1 | 0.309 | 0.535 | 0.991 | 0.835 | 0.87
FC(F)(F)c1cccc(CNC2CCN(CCc3ccccc3)CC2)c1 | 0.0431 | 0.464 | 0.856 | 0.83 | 0.802
CCOc1cc(Br)c(C(C)NC(=O)c2cccc(OC)c2)cc1OCC (stereo not given) | 0.465 | 0.412 | 0.58 | 0.748 | 0.648
CCn1c(CN2CCN(Cc3ccccc3)CC2)nc2cc(NC(=O)c3cccs3)ccc21 | 0.701 | 0.837 | 0.924 | 0.967 | 1.05
O=C(CCc1ccccc1)c1ccccc1OCC(O)CN1CCCCC1 (stereo not given) | 0.00787 | 0.0616 | 0.36 | 0.465 | 0.39
O=C(Nc1ccc(F)c(Cl)c1)Nc1ccc(Cl)c(Cl)c1 | 0.0409 | 0.0309 | 0.0835 | 0.17 | 0.165
Cc1cc(N2CCCC2)nc(Nc2ccc(NC(=O)CCc3ccccc3)cc2)n1 | 0.0734 | 0.0508 | 0.261 | 0.345 | 0.13
COc1cccc(C2(C)Nc3ccccc3-c3nc4ccccc4n32)c1 (stereo not given) | 0.113 | 0.0986 | 0.198 | 0.465 | 0.154
COc1ccc(-c2nc3cc(Cc4ccc5[nH]c(-c6ccc(OC)cc6)nc5c4)ccc3[nH]2)cc1 | 0.0276 | 0.441 | 0.864 | 0.809 | 0.538
CCOc1cccc2sc(N(Cc3cccnc3)C(=O)C3CCCCC3)nc12 | 0.478 | 0.691 | 1.09 | 0.951 | 0.989
Cc1ccc2cc3c(N)c4c(C)ccc(C)c4nc3nc2c1 | 0.0542 | 0.005 | 0.0231 | 0.00316 | 0.026
O=C1CC(O)(C(F)(F)C(F)(F)F)Oc2ccccc21 (stereo not given) | 1.22 | 0.957 | 1.2 | 1.19 | 0.813
c1ccc2c(NCCc3c[nH]c4ccccc34)c3ccccc3nc2c1 | 0.145 | 0.22 | 0.609 | 0.687 | 0.675
O=C(Nc1ccc(Cl)c(Cl)c1)Nc1ccc(Cl)c(Cl)c1 | 0.0437 | 0.0241 | 0.0353 | 0.0918 | 0.104
Cc1cc(NC(=O)c2cccc(C(F)(F)F)c2)n(-c2nc(-c3ccc4c(c3)OCO4)cs2)n1 | 1.26 | 0.943 | 1.1 | 0.951 | 0.956
CCOc1c(Cl)cc(CNCC(O)c2ccccc2)cc1OC (stereo not given) | 0.231 | 0.272 | 0.793 | 0.918 | 0.714
COc1ccc(C2=C(c3ccc(OC)cc3)C3(c4ccccc4)C(=O)C2(c2ccccc2)C2C(=O)N(c4ccc(C)cc4)C(=O)C23)cc1 (stereo not given) | 0.682 | 0.679 | 0.949 | 1.02 | 0.967
